Compound activity deposited in PubChem by several laboratories.
WNV NS2B-NS3 inh = inhibitors of WNV NS2B-NS3 protease, primary screen, biochemical, fluorogenic substrate | Genome polyprotein (West Nile virus), P06935 | fluorogenic substrate Ex360/Em465; active compounds read low | z-score (test concentration not listed) | 65,000 compounds, 0.18% hits | AID 577, 2007; in the data active means z-score below about -3
Target sequence (P06935 1371-1501 limits assumed): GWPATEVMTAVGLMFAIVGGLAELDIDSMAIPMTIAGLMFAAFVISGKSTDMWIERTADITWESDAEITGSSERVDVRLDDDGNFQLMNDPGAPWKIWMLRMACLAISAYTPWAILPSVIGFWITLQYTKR
Target sequence (P06935 1502-1679 limits assumed): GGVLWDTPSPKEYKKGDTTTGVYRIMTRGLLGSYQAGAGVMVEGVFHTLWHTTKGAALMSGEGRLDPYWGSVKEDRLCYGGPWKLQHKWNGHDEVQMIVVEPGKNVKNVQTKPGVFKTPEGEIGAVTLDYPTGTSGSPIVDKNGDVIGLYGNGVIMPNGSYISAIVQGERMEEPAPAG
BAP1 inh = inhibitors of BAP1 deubiquitinase, primary screen, biochemical, Ub-AMC fluorescence, kinetic. AID 436, 2006. 72,000 compounds, 0.48% hits. calls only at 20 µM. recombinant BAP1, Ub-AMC hydrolysis fluorescence kinetic; active compounds read low. Ubiquitin carboxyl-terminal hydrolase BAP1 (Homo sapiens), Q92560;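 active means activity remaining at or below 50% of control, provided the compound also passes the data quality filters; inactive means the rest, including low values that fail the filters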;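 further: 100% = DMSO wells rate and 0% = substrate alone blank rate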
MKP-1 inh = MKP-1 phosphatase inhibitors, primary screen, biochemical, in vitro; Dual specificity protein phosphatase 1 (Homo sapiens), P28562; recombinant MKP-1, OMFP hydrolysis fluorescence; inhibition, %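 (compounds tested at a single concentration somewhere between 10 and 100 µM)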; 65,000 compounds, 0.15% hits;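 active means inhibition above about 50%, limit read from the data; inconclusive means inhibition over screen mean plus 3 SD, below that limit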;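 further: 0% = DMSO max control wells and 100% = wells with enzyme stopped by NaOH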
MMP13 inh = human MMP13 inhibitors, primary screen, biochemical, FRET peptide cleavage. Collagenase 3 (Homo sapiens), P45452. MMP-13 fTHP FRET cleavage, Mca fluorescence. inhibition, % at 4 µM. 65,000 compounds, 0.07% hits;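 active means inhibition above the mean of compound-free control plate wells plus 3 SD, cut at about 14% in these data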;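 further: 0% = DMSO wells and 100% = wells with reference MMP-13 inhibitor after basal subtraction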
Cdc25B block = inhibitors of Cdc25B phosphatase catalytic domain, primary screen, biochemical, OMFP fluorescence; 65,000 compounds, 0.1% hits; M-phase inducer phosphatase 2 (Homo sapiens), P30305; AID 368, 2006; inhibition, %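 (compounds tested at 10 µM final in the well)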; recombinant Cdc25B, OMFP fluorescence Ex485/Em525; in the data active means inhibition above about 50%
Redox 05 DTT = redox cycling H2O2 generation, 0.5 mM DTT, dose response, artefact control, biochemical, Cdc25B catalytic domain; cell-free redox cycling H2O2 generation; shares compounds with Cdc25B block; 30 compounds, 50% hits; AID 682, 2007; EC50, µM; in the data active means EC50 below about 30 µM
Redox H2O2 1DTT = redox cycling H2O2 generation, 1 mM DTT, dose response, artefact control, biochemical, 1.0 mM DTT, Cdc25B catalytic domain | shares compounds with Cdc25B block | cell-free redox cycling H2O2 generation | EC50, µM | 30 tested, under 10 active | AID 683, 2007; in the data active means EC50 below about 50 µM
An asterisk follows results filed as active; i = inactive; u = inconclusive; x = not tested or not shown; + = active, no number. An excerpt weighted towards active compounds, which were near 0.93% of everything screened.

SMILES	WNV NS2B-NS3 inh	BAP1 inh	MKP-1 inh	MMP13 inh	Cdc25B block	others
COC(=O)c1ccc(S(=O)(=O)N(Cc2cc3cc4c(cc3[nH]c2=O)OCO4)C2CCCCC2)cc1	-0.1	+	-7.9	-4.2	5.1
Cc1ccccc1S(=O)(=O)Cc1ccc(C(=O)NCc2cccnc2)o1	0.23	i	14.9	-1.5	-11.9
O=C(COc1ccc(Cl)cc1Cl)NC(=O)N1CCCCC1	-1.59	i	-1.7	14.3*	-20.8
COCCN1Cc2cccc(C(=O)Nc3ccc4c(c3)OCCO4)c2C1=O	0.39	i	2.4	16.6*	-8.8
Cn1c(SCC(=O)NCc2ccccn2)nc2sc3c(c2c1=O)CCCC3	x	i	x	x	x
Cc1ccccc1Nc1cc2ccccc2c(=O)[nH]1	0.48	i	7.5	-6.9	80.9*	Redox 05 DTT=>50;Redox H2O2 1DTT=>50
CCCOc1ccc(OC(=O)c2cccc([N+](=O)[O-])c2)cc1	x	i	x	x	x
Cc1ccccc1S(=O)(=O)Cc1ccc(C(=O)NCCCOC(C)C)o1	-5.59*	i	17.9	-4.5	-0.9
CC1CC(C)CN(S(=O)(=O)c2ccc(C(=O)Nc3nc(-c4ccc(I)cc4)cs3)cc2)C1 (configuration not stated)	x	i	x	x	x
COc1ccc(-n2nnnc2SCC(=O)Nc2ccc3c(c2)OCCO3)cc1OC	-0.24	i	14.2	-2.6	5.2
COc1cc(-n2nc(C)c3c2OC(N)=C(C#N)C3c2ccccc2)c(Cl)c(Br)c1O (configuration not stated)	0.08	i	38.3	16.0*	5.7
CCC(C(=O)Nc1cc(C)nn1-c1nc(C)cc(C)n1)c1ccccc1 (configuration not stated)	-0.09	i	33.0	2.6	66.3*
CCN1C(=S)SC(=O)C1=C1C=C(C)N(Cc2ccco2)C(C)=C1	-0.51	x	9.4	18.9*	-0.7
CCOC(=O)/C(C#N)=C1/C=CN(c2ccccc2)C=N1	-0.91	x	0.6	3.1	-3.2
C=Cc1c(C)c2cc3[nH]c(cc4nc(cc5nc(cc1[nH]2)C(C)=C5CCC(=O)O)C(CCC(=O)O)=C4C)c(C)c3C=C	x	+	x	x	x
Cn1nnc2cc(C(=O)NC3CCCCC3)ccc21	-5.19*	i	21.4	10.3	-9.5
O=C(c1ccc2c(=O)n(C3CCCC3)c(=S)[nH]c2c1)N1CCN(C2CCCCC2)CC1	-1.64	i	52.3*	0.4	-2.1
Brc1cccc(-c2cnc3n2CCCCC3)c1	-4.2*	i	-6.1	-1.6	2.4
CCOC(=O)C(C(=O)OCC)c1cc(Br)c2noc3c2c1C(=O)c1ccccc1-3	0.29	x	31.6	6.6	62.0*	Redox 05 DTT=26.1*;Redox H2O2 1DTT=45.7*
O=C(CCCCCN1C(=O)c2ccccc2C1=O)Nc1cccc([N+](=O)[O-])c1	x	i	x	x	x
CCOC(=O)C1=C(N)OC2=C(C(=O)CC(C)(C)C2)C1c1ccc(O)c(OC)c1 (configuration not stated)	x	i	x	x	x
O=C(Cn1nnc(-c2ccncc2)n1)Nc1ccc2c(c1)CCC2	0.22	i	8.2	14.8*	-4.3
CCN1C(=S)SC(=O)C1=C1C=C(C)OC(C)=C1	0.00812	x	8.8	6.2	-7.0
Cc1ccc2c(c1C)NC(C(=O)O)C1CC=CC21 (configuration not stated)	-2.69	x	u	4.0	52.6*	Redox 05 DTT=>50;Redox H2O2 1DTT=>50
CC(C)N(Cc1ccccc1)C(=O)COC(=O)c1ccc2c(c1)OCCO2	0.49	i	8.2	-0.5	-12.5
SMILES	WNV NS2B-NS3 inh	BAP1 inh	MKP-1 inh	MMP13 inh	Cdc25B block	others
Cc1cc(C)nc(-n2nc(C)cc2Nc2ccccc2)n1	0.56	i	12.1	-4.4	-12.6
O=C(Cn1nnc(-c2ccccc2F)n1)Nc1ccc2c(c1)OCO2	0.12	i	-21.0	15.9*	12.0
Cc1cccn2c(=O)c3cc(C(=O)Nc4ccc(N(C)C)cc4)n(C)c3nc12	-1.62	i	13.3	-1.1	5.5
O=C(Cc1ccccc1)Nc1cccc(-c2nnc(-c3ccccc3)o2)c1	x	i	x	x	x
CC(C)N(CCC(=O)c1ccc2ccccc2c1)Cc1ccccc1	x	+	x	x	x
CCN(CC)C(=O)c1cc2c(=O)n3cccc(C)c3nc2n1C	-0.44	x	15.1	-46.2	74.4*
O=C(c1ccco1)N1CCN(c2cc(=O)n(C3CCCCC3)c(=O)[nH]2)CC1	-0.58	i	1.4	0.9	64.8*
O=C(Cn1nnc(-c2ccc(F)cc2)n1)Nc1ccc2c(c1)OCO2	x	i	x	x	x
CCOC(=O)N1CCN(c2c(-c3ccc(C)cc3)c(=O)c2=O)CC1	1.37	i	1.3	-6.7	-16.6
COc1ccc(-n2nnnc2SCC(=O)Nc2ccc3c(c2)OCCO3)c(OC)c1	-1.58	i	101.7*	0.0	-13.7
CCOC(=O)N1CCN(C2=CC(=O)OC23CCCCC3)CC1	-5.16*	i	19.0	0.7	2.3
Cc1ccc(CCNC(=O)CCNS(=O)(=O)c2ccc3c(c2)c(=O)n(C)c(=O)n3C)cc1	-0.21	i	-1.9	-3.5	1.5
CCCCCCCCCCCCCCCCOCC(COCC(F)(F)F)OP(=O)(O)OCO (configuration not stated)	x	+	x	x	x
O=C1CCN2C=Nc3cccc4ccc1c2c34	-0.54	i	10.7	0.1	79.9*
COc1ccc(N2CCN(Cc3cc(=O)oc4c3ccc3ccccc34)CC2)cc1	-0.32	+	-6.0	-1.2	-11.2
COc1cccc(N2CCN(C3CC(=O)N(c4cccc(Cl)c4)C3=O)CC2)c1 (configuration not stated)	0.31	i	-15.7	7.4	92.3*
CC(=O)c1ccc(S(=O)(=O)N(Cc2cc3cc4c(cc3[nH]c2=O)OCCO4)CC2CCCO2)cc1 (configuration not stated)	1.57	i	4.1	-1.4	1.4
COCCN1Cc2cccc(C(=O)Nc3cccnc3)c2C1=O	0.2	i	9.3	0.1	9.0
O=C(O)c1ccccc1C(=O)Nc1cc([N+](=O)[O-])ccc1F	x	i	x	x	x
CCOC(=O)/C(C#N)=C1/C=Nc2ccccc2N1	2.71	i	5.7	14.5*	1.6
CC(=O)OCCNc1cc(N2CCN(C)CC2)c2noc3c2c1C(=O)c1ccccc1-3	-0.47	i	-5.5	6.1	-5.6
Cn1c(=O)c2cc(S(=O)(=O)NCCC(=O)NCCC3=CCCCC3)ccc2n(C)c1=O	0.3	i	57.2*	-3.2	-4.4
